Screening data from PubChem.
NOMO-1 viab: NOMO-1 AML cell viability reduction, primary screen, STK33 inhibitor project, CellTiter-Glo luminescence. NOMO-1 AML viability, 72 h. 37,000 tested, 7.5% active. inhibition, % (test concentration not listed); in the data active means inhibition above about 80%; inconclusive means no clear call, values can overlap the other calls
Hedgehog inh: Hedgehog pathway signaling inhibitors, primary screen, luminescence, Shh-LIGHT2 cells, Gli-luciferase; Shh-LIGHT2 Gli-luciferase reporter, 30 h; inhibition, % (no concentration beside the values); 22,000 tested, 2.1% active;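 active means mean inhibition across valid replicates above about 65%, limit read from the data; inconclusive means mean under the limit, yet half or more replicates past it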;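 further: pathway switched on by Shh-conditioned medium diluted 1 in 25 in low serum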
MITF inhib: inhibitors of MITF, primary screen, MITF inhibitor project, cell-based, luminescence; TRPM1 promoter luciferase, 24 h; inhibition, % (test concentration not listed); 37,000 tested, 0.28% active; AID 2240, 2010; in the data active means inhibition above about 85%; inconclusive means no clear call, values can overlap the other calls; inactive means below about 68%;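 further: human melanocyte line stably carrying TRPM1 promoter luciferase reporter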
The depositor's hits bear a star. This is a sample that favours compounds with a hit; in the whole collection about 8.1% have one here.

`CCc1cccc(C)c1NC(=O)CSc1nc2cc(C)cc(-n3nc4ccccc4n3)c2o1` gave NOMO-1 viab 2 and MITF inhib -15.
Screening COc1cc(CO)cc(Br)c1OCc1cccc([N+](=O)[O-])c1 returned NOMO-1 viab -5 and MITF inhib -27.
For C[C@@H]1CN([C@H](C)CO)C(=O)c2cc(NC(=O)Nc3cccc4ccccc34)ccc2O[C@@H]1CN(C)C(=O)Nc1ccc(C(F)(F)F)cc1 the results were NOMO-1 viab 22, Hedgehog inh -17 and MITF inhib 0.
For CC(=O)N(CN1C(=O)c2ccccc2C1=O)c1ccccc1C the results were NOMO-1 viab 9, Hedgehog inh 26 and MITF inhib 5.
Screening COc1ccc(-c2nnc(SCC(N)=O)n2-c2cccc(C(F)(F)F)c2)cc1OC returned NOMO-1 viab -7 and MITF inhib -9.
`Cc1cccc(C)c1OCC(=O)Nc1sc(C)c(C)c1C(N)=O` gave NOMO-1 viab 50 and MITF inhib -8.
For CCOC(=O)c1c(NC(=O)Cn2c(=O)oc3ccccc32)sc(C(C)=O)c1C the results were NOMO-1 viab 20 and MITF inhib -10.
CS(=O)(=O)N(CC(=O)Nc1ccc(C(F)(F)F)cc1)c1ccc(F)cc1 was read as NOMO-1 viab 44 and MITF inhib 16.
C[C@H](CO)N1C[C@H](C)[C@H](CN(C)Cc2ccc3c(c2)OCO3)Oc2ccc(NC(=O)Nc3ccc(F)cc3)cc2CC1=O was read as NOMO-1 viab 63, Hedgehog inh 1 and MITF inhib 5.
`CCC(C)CCCCCCCCC1CC(=O)NC(CCC(N)=O)C(=O)NC(CC(C)C)C(=O)NC(CC(C)C)C(=O)NC(C(C)C)C(=O)NC(CC(=O)O)C(=O)NC(CC(C)C)C(=O)NC(C(C)C)C(=O)O1` (stereo not given) gave NOMO-1 viab 111*, Hedgehog inh 8 and MITF inhib 29.
`C[C@@H]1CN([C@H](C)CO)C(=O)c2cccc(NC(=O)c3nc4ccccc4s3)c2O[C@@H]1CN(C)Cc1ccc(Cl)c(Cl)c1` gave NOMO-1 viab 32, Hedgehog inh -11 and MITF inhib 4.
COc1ccc(CN(C)C[C@@H]2Oc3c(NC(=O)Nc4ccc(C(F)(F)F)cc4)cccc3C(=O)N([C@@H](C)CO)C[C@H]2C)cc1 was read as NOMO-1 viab 116*, Hedgehog inh 15 and MITF inhib 55.
For COC(=O)c1ccc(NC(=O)CN(c2ccc(Br)c(C)c2)S(C)(=O)=O)cc1 the results were NOMO-1 viab 11 and MITF inhib -18.
For COc1ccc(CCNC(=S)N2CCN(c3ncccn3)CC2)cc1OC the results were NOMO-1 viab -10 and MITF inhib -15.
For Cc1ccc(S(=O)(=O)Nc2ccc3c(c2)C(=O)N([C@H](C)CO)C[C@H](C)[C@H](CN(C)S(=O)(=O)c2ccc(C)cc2)OCCCC[C@@H](C)O3)cc1 the results were NOMO-1 viab 95* and MITF inhib 32.
COc1ccc(C(Nc2cccc(C)n2)c2ccc3ccc(C)nc3c2O)c(OC)c1OC (stereo not given) was read as NOMO-1 viab 96* and MITF inhib 11.
Screening COc1ccc(S(=O)(=O)Nc2ccc3c(c2)C(=O)N([C@@H](C)CO)C[C@@H](C)[C@@H](CN(C)Cc2ccc(Cl)c(Cl)c2)O3)cc1 returned NOMO-1 viab 114*, Hedgehog inh inconclusive and MITF inhib 61.
For Cc1ccc2c(CC(=O)NCc3ccco3)coc2c1C the results were NOMO-1 viab 115* and MITF inhib 10.
For C[C@H]1CN([C@@H](C)CO)C(=O)Cc2cc(NC(=O)Nc3ccc(C(F)(F)F)cc3)ccc2O[C@H]1CN(C)Cc1ccc(Oc2ccccc2)cc1 the results were NOMO-1 viab 26, Hedgehog inh -24 and MITF inhib -4.
C[C@H]1CN([C@@H](C)CO)C(=O)c2cc(NC(=O)Nc3ccccc3)ccc2O[C@H]1CN(C)Cc1ccc(Cl)c(Cl)c1 was read as NOMO-1 viab 100*, Hedgehog inh 21 and MITF inhib 28.
`CC[n+]1c(C=C2C=C(C)CC(C)C2)sc2ccccc21` (stereo not given) gave NOMO-1 viab 126*, Hedgehog inh 22 and MITF inhib 44.
`CC1(C)Cc2c(sc3nc(SCC(=O)c4ccc(Cl)cc4)nc(N)c23)CS1` gave NOMO-1 viab 24 and MITF inhib -17.
Screening Cc1cc(=O)[nH]c(SCCCOc2cccc(Br)c2)n1 returned NOMO-1 viab -6 and MITF inhib 13.
`CCOC(=O)c1c(C(C)(C)C)oc2ccc(OCC(=O)OC)cc12` gave NOMO-1 viab 28, Hedgehog inh -25 and MITF inhib -17.
CSC1=C(C#N)C(=O)NC(c2ccc(Cl)cc2)S1 (stereo not given) was read as NOMO-1 viab 116*, Hedgehog inh 0 and MITF inhib 6.
`C[C@H]1CN([C@@H](C)CO)C(=O)c2cccc(NC(=O)Nc3ccccc3)c2O[C@@H]1CN(C)Cc1ccc2c(c1)OCO2` gave NOMO-1 viab 68, Hedgehog inh -17 and MITF inhib 4.
For C/C=C/C=C/C(=O)O[C@@H]1C=C(CO)[C@](O)(CO)[C@@]2(C)CCCC(C)(C)[C@H]12 the results were NOMO-1 viab 63, Hedgehog inh -16 and MITF inhib 2.
C[C@H]1CN([C@@H](C)CO)C(=O)c2cccc(NC(=O)NC3CCCCC3)c2O[C@H]1CN(C)Cc1ccc(C(=O)Nc2ccccc2N)cc1 was read as NOMO-1 viab 129* and MITF inhib 15.
Cc1cccc(C(=O)Nc2cccc(OCC(=O)O)c2)c1 was read as NOMO-1 viab 41 and MITF inhib -3.
For Nc1nnc(SCC(=O)Nc2ccc(Br)cc2Cl)n1-c1ccccc1 the results were NOMO-1 viab 14 and MITF inhib -41.
For C[C@@H]1CN([C@H](C)CO)C(=O)c2cc(NC(=O)Nc3ccc(C(F)(F)F)cc3)ccc2O[C@@H]1CN(C)C(=O)Nc1ccc2c(c1)OCO2 the results were NOMO-1 viab 95*, Hedgehog inh 4 and MITF inhib 35.
Screening COC(/C=C/C(OC(C)=O)C(C)OC(C)=O)C(O)C1CC=CC(=O)O1 (stereo not given) returned NOMO-1 viab 27, Hedgehog inh 3 and MITF inhib -16.
C[C@@H]1CN([C@H](C)CO)C(=O)Cc2cc(NS(=O)(=O)c3ccc(Cl)cc3)ccc2O[C@H]1CN(C)Cc1ccc(Oc2ccccc2)cc1 was read as NOMO-1 viab 112*, Hedgehog inh 35 and MITF inhib 14.
